According to PubChem BioAssay (NCI):
Compounds without any hit were thinned out: in the full panel of roughly 83,000, 20% have a hit.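 Each cell line was grown in a 96-well plate and treated with one concentration of compound for 48 hours. Values below 10 were considered active.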 Values without a mark were called inactive. Activity calls are given as the source filed them.

Each molecule was assayed on MDA-MB-231 breast (assay: NCI-60 one-dose screen, 48 h (100 = growth as untreated, 0 = no growth, -100 = all killed)). Settings: 10 µM unless noted.
For `C=CC(=O)N[C@@H](/C=C/C(=O)OCC)Cc1ccc(-c2cc(Cl)cc(Cl)c2)cc1`, the growth was 9.36% (active). In the case of `NC(=NCCCOc1ccc(F)cc1)Nc1ccc(I)cc1`, the growth is reported as 51.9%. In the case of `Cc1cc2nc3c4cccc(O)c4n(CCN(C)C)c3nc2cc1C`, the growth is reported as 28.1%. For `Oc1ccc(C(c2ccc(O)cc2)c2ccc(Br)cn2)cc1`, the growth was 83%.

These molecules were tested on RXF 393 renal in the same assay as above. Settings: 10 µM unless noted.
For `COc1cc(C=O)ccc1OC1OC(COC(C)=O)C(OC(C)=O)C(OC(C)=O)C1OC(C)=O` (stereo not drawn), the growth was 103%. With `CC1=CCC(OC(=O)C(C)(O)CCC(O)(C(=O)OC2(C)C=CC(O)(C(C)C)CC2)C(C)C)(C(C)C)CC1` (stereo not drawn) the growth was 98.5%. Work on `CC(=O)Nc1cccc(-c2ccc3c(c2)NC(=O)/C3=C\c2ccc[nH]2)c1` yielded a growth of 54.3%. With `CC(C)(C)c1ccc(NS(=O)(=O)c2ccc3nc(NC(=O)c4cnccn4)[nH]c3c2)cc1` the growth was 13.5%. `CC(C)(C)c1cc(/C=N/NC(=O)c2ccccc2NC(=O)c2cccs2)c(O)c(C(C)(C)C)c1` gave a growth of 64.6%. In the case of `C#CCNC(=O)[C@H](Cc1ccccc1)NC(=O)[C@]12CC[C@@H](C(=C)C)[C@@H]1[C@H]1CC[C@@H]3[C@@]4(C)CCC(=O)C(C)(C)[C@@H]4CC[C@@]3(C)[C@]1(C)CC2`, the growth is reported as 82.9%. `CCCCCCNC(=O)Oc1ccc(/C(=C(\C)c2ccccc2)c2ccc(OCCCN(C)C)cc2)cc1` gave a growth of 75.4%. Molecule `CC(=O)Nc1ccc(-c2ccc3c(c2)NC(=O)/C3=C\c2ccc[nH]2)cc1` has a growth of 104%. In the case of `CCCCOc1ccc(/C=N/Nc2cc(C)nc3ccc(Br)cc23)cc1`, the growth is reported as -72% (active).
